Screening results as filed in PubChem.
mcGAS inh: mouse cGAS inhibition by luminescence; 0.15% of 160,000 active; inhibition, % at 12.5 µM; Q8C6L5; recombinant cGAS, Kinase-Glo ATP depletion luminescence; AID 1259399;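 further: 0% = negative control wells and 100% = reference inhibitor with no enzyme activity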
Target sequence (Q8C6L5 whole entry, looked up): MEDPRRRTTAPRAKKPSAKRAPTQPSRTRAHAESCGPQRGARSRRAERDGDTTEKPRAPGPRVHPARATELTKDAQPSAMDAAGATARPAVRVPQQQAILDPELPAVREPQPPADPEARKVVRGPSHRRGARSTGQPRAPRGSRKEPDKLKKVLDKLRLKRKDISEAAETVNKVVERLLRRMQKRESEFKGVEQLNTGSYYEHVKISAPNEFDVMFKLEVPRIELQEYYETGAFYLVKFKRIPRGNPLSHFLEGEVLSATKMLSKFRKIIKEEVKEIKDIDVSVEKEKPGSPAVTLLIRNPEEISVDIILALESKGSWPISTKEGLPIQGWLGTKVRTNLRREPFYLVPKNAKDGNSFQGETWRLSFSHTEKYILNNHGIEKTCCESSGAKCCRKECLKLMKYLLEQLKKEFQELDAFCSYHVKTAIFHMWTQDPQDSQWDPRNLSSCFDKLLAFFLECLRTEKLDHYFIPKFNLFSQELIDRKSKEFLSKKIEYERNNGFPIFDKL
hcGAS inh: inhibitors of human cGAS; Q8N884; recombinant h-cGAS, ATP depletion, Kinase-Glo luminescence; inhibition, % at 12.5 µM; 0.081% of 290,000 active; AID 1259398;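 further: 0% = vehicle reaction and 100% = reaction without DNA for no activity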
NPYLR7 agonist: activates Aedes aegypti NPYLR7 receptor; 0.15% of 270,000 active; AID 1259423; HEK293T NPYLR7/Galpha15, GCaMP6s calcium fluorescence; activation, % at 10 µM; in the data active means activation above about 40%;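 further: 0% = vehicle and 100% = reference agonist at the receptor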
The depositor's hits bear a star; nt = not tested or not shown; ! = repeats disagree. Hits are enriched below; roughly 0.28% of the tested compounds scored in any of these assays. Unless noted, no stated cut-off is given here; in the data, active means inhibition above about 40%; inactive means the rest.

SMILES	mcGAS inh	hcGAS inh	NPYLR7 agonist
COC(=O)c1ccc2c(c1C)NC(c1ccc([N+](=O)[O-])cc1)C1CC=CC21 (stereo unspecified)	-1	-1	-2
Cc1cc2c(C(C)C)c(O)c(O)c(C=O)c2c(O)c1-c1c(C)cc2c(C(C)C)c(O)c(O)c(C=O)c2c1O	48*!	-7	-3
Cc1c(C(=O)OCc2ccc(Cl)cc2)nnn1-c1ccccc1	-6	-7	1
O=[N+]([O-])c1ccc2c(c1)S(=O)(=O)C=C2	86*	2	8
C=C(C)Cn1c(C(=O)N2CCN(C(=O)CCC(=O)OCC)C(C)C2)cc2ccoc21 (stereo unspecified)	-7	-10	57*
COC(=O)C(C)N(CCN1CCOCC1)CC(=O)N(CCc1ccccc1)Cc1ccc(C)o1 (stereo unspecified)	-10	-4	nt
N#CC(=Cc1ccc(OC(F)F)cc1)C(=O)O	49*	-2	0
O=C(NCC(c1ccccn1)N1CCOCC1)c1scc2c1CCCC2 (stereo unspecified)	-11	-3	16
COc1ccc([N+](=O)[O-])cc1/C=C1/SC(N)=NC1=O	4	2	2
O=C(O)C1Nc2c(O)cccc2C2C=CCC12 (stereo unspecified)	6	20	2
Cc1csc(C(C#N)C(=O)c2cn(CC(=O)C(C)(C)C)nn2)n1 (stereo unspecified)	-7	45*	-1
O=[N+]([O-])c1c[n+]([O-])n(-c2cccc(Cl)c2)n1	-1	3	74*
C=CCOCC(O)CN(Cc1ccc(F)cc1)Cc1cccc(OC)c1 (stereo unspecified)	-4	-10	22
O=c1oc2c(-c3ccc(Br)cc3)cc(O)cc2s1	-6	-5	0
COc1cc(OC)nc(N2CC[C@H](CO)[C@H](O)C2)n1	-13	-1	2
O=C(CNCc1ccco1)N1CC(=O)N(c2cccc(Cl)c2)C1	nt	-1	25
C=CCN(Cc1nccn1Cc1ccccc1F)C(=O)c1cccc(F)c1	-3	-1	6
c1ccc(C2CCN(CCNc3ncnc4[nH]ccc34)C2)cc1 (stereo unspecified)	nt	-5	2
Cc1cc(=O)n2[nH]c(C)c(-c3ccc(F)cc3)c2n1	nt	-1	0
COc1cc(OC)cc(-c2nn(-c3ccc(F)cc3)c(OC(C)=O)c2-c2ccc(NC(=O)c3ccc(Cl)cc3)cc2)c1	-4	-6	1
CCN(CC)c1ccc(/C=C2\SC(=S)N(CCS(=O)(=O)O)C2=O)cc1	-8	-17	137*
NC(=O)N/N=C\c1c[nH]c2ccccc12	0	1	-6
O=C(O)CN1C(=O)/C(=C\c2ccc(I)cc2)SC1=S	-4	-6	-7
O=c1cc(-c2ccccc2)oc2cc(O)c(O)cc12	29	34	-4
CCCN(C)c1nc(SCc2ccc(C(=O)NCc3ccccn3)cc2)nc(C)c1C	-5	-2	-4
SMILES	mcGAS inh	hcGAS inh	NPYLR7 agonist
Cc1ccc(N2CCN(C(=O)c3snc4c(=O)n(CC(C)C)c(=O)[nH]c34)CC2)c(C)c1	nt	-5	-9
CSc1nnc2c(n1)OC(c1ccc(Br)cc1)Nc1ccccc1-2 (stereo unspecified)	5	-10	2
O=c1oc2c(CN3CCN(CCO)CC3)c(O)ccc2cc1-c1ccc(Cl)cc1	-7	-8	7
NC(=O)c1cccnc1Sc1ccc2ccccc2c1	nt	-6	-1
CCCCn1c(O)c(C=C2C=Nc3ccccc32)c(=O)[nH]c1=O	6	0	6
CCc1nc(SCc2ncc(C(C)(C)C)o2)n[nH]1	nt	-9	0
O=C1CSC(=S)N1N=Cc1cc(Br)c(O)c(Br)c1	60*	43*	67*
O=C(CC1SC(=O)NC1=O)Oc1ccc(/C=C2\SC(=O)NC2=S)cc1 (stereo unspecified)	nt	44*	158*
COc1ccccc1C=C1Oc2cc(O)ccc2C1=O	nt	-5	17
OCCN(CCO)c1nc(N2CCCCC2)c2nc(N(CCO)CCO)nc(N3CCCCC3)c2n1	-3	1	75*!
Cc1ccc(N=c2c([N+](=O)[O-])nn(-c3ccc(Cl)cc3)n2O)cc1Br	nt	-8	-2
COc1ccc(/C=C2\Oc3c(ccc4c3CN(Cc3ccncc3)CO4)C2=O)cc1	-3	1	67*
N#Cc1c(N)nc2c(c1N)C(Sc1ccccc1)c1ccc(O)cc1O2 (stereo unspecified)	nt	-6	413*
CC(C)(C)C1CCc2sc(C(=O)NN3C(=O)NC4(CCCCC4)C3=O)cc2C1 (stereo unspecified)	nt	14	-1
CNc1ccc(-c2ccc(OC)nc2)cn1	nt	-17	2
O=C(CCl)c1ccc(NC(=O)c2ccco2)cc1	78*	-6	10
CCOc1cc(C=C(C#N)C(=O)OC(C)C)cc(Cl)c1O	nt	-7	14
O=c1[nH]c2c(Cl)c(Cl)c(Cl)cc2o1	82*	49*	-6
Cc1ccc2c(=O)c3ccccc3n(CCCN)c2c1C	nt	71*	-2
COCCN(Cc1nc2ccccc2o1)C(=O)C(OC(C)=O)c1ccccc1 (stereo unspecified)	-6	-3	1
Cc1sc2nc(C(C)N3CCCCC3C)[nH]c(=O)c2c1C (stereo unspecified)	nt	-5	8
C=CCCC(O)CN(CC=C)CC(=O)N1CCc2sccc2C1COc1ccccc1OC (stereo unspecified)	-4	-1	4
CCCc1nn2c(N)c(C=C3C=C(Cl)C(=O)C(Cl)=C3)c(=O)nc2s1	52*	25	51*
CCOc1cccc(C=C2Oc3cc(O)ccc3C2=O)c1OC	nt	-4	70*
Cc1ccccc1-n1nc(C)c(-c2ccccc2)c1NC(=O)CN(CC(C)C)S(=O)(=O)c1ccc([N+](=O)[O-])cc1	-5	-7	-1
CC(C)(C)c1cc2nc(C(=O)N3CCc4ccccc4C3)cc(-c3ccccc3F)n2n1	1	1	-13
CN1CCCC[C@]2(C[C@H](C(=O)O)[C@H](c3ccccc3)N2C(=O)c2ccccc2)C1=O	0	5	3
Cn1ccnc1SCC(=O)c1cc(I)c(O)c(I)c1	76*	8	-1
CCc1cccc2c(C(CC(=O)NCCCN3CCOCC3)c3ccc(OC)c(OC)c3)c[nH]c12 (stereo unspecified)	68*	-12	nt
Cc1onc(-c2c(F)cccc2Cl)c1C(=O)N1CCC(C)CC(C)(C)C1 (stereo unspecified)	-3	-2	-9
